Reference: PubChem BioAssay (EPA / NIEHS)
The source made the active and inactive calls. Rule for the calls: active = hit-call score of the fitted dose curve at least 0.9, where 1 is the maximum; inactive = score below 0.9.

What was measured:
Conditions in all cases: mRNA level, 48 h; actives raise or lower the signal
[1] = read-out: Early growth response protein 1 (EGR1) transcription factor, EGR1 (gene 1958); experiment: LTEA_HepaRG_EGR1: Life Technologies and Expression Analysis (LTEA) Assay for Early growth response protein 1 (EGR1) transcription factor using HepaRG (AID 2283490)
How it was run: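 EGR1 transcript levels quantified by qRT-PCR (Fluidigm arrays) against three housekeeping genes after 48 h chemical exposure of HepaRG cells. Eight-point half-log series topping at 100 uM, 0.5% DMSO vehicle, analyzed for gain or loss.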

[2] = read-out: Ezrin (EZR), EZR (gene 7430); experiment: LTEA_HepaRG_EZR: Life Technologies and Expression Analysis (LTEA) Assay for Ezrin (EZR) using HepaRG (AID 2283491)
How it was run: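 Differentiated human HepaRG cells, 48 h after plating, were exposed in serum-free induction medium for 48 hours to eight half-log concentrations up to 100 uM in 0.5% DMSO. EZR mRNA was measured by TaqMan qRT-PCR, normalized to ACTB, GAPDH and POLR2A, and fitted bidirectionally against DMSO.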

[3] = read-out: Cytochrome P450 3A7 (Homo sapiens) (UniProt P24462); experiment: LTEA_HepaRG_CYP3A7: Life Technologies and Expression Analysis (LTEA) Assay for CYP3A7 using HepaRG (AID 2283492)
How it was run: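 Cells were thawed, plated, cultured 48 h, then treated for a further 48 h with chemicals (eight-point half-log series from 100 uM, 0.5% DMSO). RNA was isolated and CYP3A7 expression quantified by qRT-PCR normalised to ACTB, GAPDH and POLR2A.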

CYP3A5 (gene 1577) = experiment: LTEA_HepaRG_CYP3A5: Life Technologies and Expression Analysis (LTEA) Assay for CYP3A5 using HepaRG (AID 2283493)
How it was run: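 Human HepaRG hepatic cells receive 48 h chemical treatment at eight concentrations (half-log steps from 100 uM) in 0.5% DMSO. Expression of CYP3A5 is quantified by Fluidigm qRT-PCR and normalized to three reference genes.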

[4] = read-out: Fatty Acid-Binding Protein 1 (FABP1), FABP1 (gene 2168); experiment: LTEA_HepaRG_FABP1: Life Technologies and Expression Analysis (LTEA) Assay for Fatty Acid-Binding Protein 1 (FABP1) using HepaRG (AID 2283494)
How it was run: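 FABP1 expression by TaqMan qRT-PCR, normalised to three housekeeping genes, in HepaRG cells after 48 h chemical treatment. Eight-point half-log series topping at 100 uM in 0.5% DMSO, duplicates; gain or loss fitted relative to vehicle.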

[5] = read-out: Cytochrome P450 7A1 (Homo sapiens) (UniProt P22680); experiment: LTEA_HepaRG_CYP7A1: Life Technologies and Expression Analysis (LTEA) Assay for Cytochrome P450 7A1 (CYP7A1) using HepaRG (AID 2283496)
How it was run: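 HepaRG, 48 h exposure, 8-pt half-log series from 100 uM, 0.5% DMSO vehicle, duplicates. Readout: TaqMan qRT-PCR mRNA vs three housekeeping genes; bidirectional curve fit against DMSO baseline.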

[6] = read-out: Glutathione S-Transferase (GSTA2), GSTA2 (gene 2939); experiment: LTEA_HepaRG_GSTA2: Life Technologies and Expression Analysis (LTEA) Assay for Glutathione S-Transferase (GSTA2) using HepaRG (AID 2283497)
How it was run: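 GSTA2 transcript levels came from Fluidigm TaqMan qRT-PCR normalized to three housekeeping genes, fitted in both directions against DMSO. HepaRG cultures received chemicals for 48 h in serum-free induction medium (0.5% DMSO), 8 half-log concentrations up to 100 uM, duplicate.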

[7] = read-out: Glutamate-cysteine ligase catalytic (GCLC), GCLC (gene 2729); experiment: LTEA_HepaRG_GCLC: Life Technologies and Expression Analysis (LTEA) Assay for Glutamate-cysteine ligase catalytic (GCLC) using HepaRG (AID 2283498)
How it was run: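 Expression by TaqMan qRT-PCR, normalized to three housekeeping genes (ACTB, GAPDH, POLR2A), with up- or down-regulation fitted against DMSO. HepaRG cells dosed in duplicate for 48 h with 8 half-log concentrations up to 100 uM, vehicle 0.5% DMSO.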

[8] = read-out: growth arrest and DNA damage 45 (GADD45G), GADD45G (gene 10912); experiment: LTEA_HepaRG_GADD45G: Life Technologies and Expression Analysis (LTEA) Assay for growth arrest and DNA damage 45 (GADD45G) using HepaRG (AID 2283499)
How it was run: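 Human hepatic HepaRG line treated 48 h with chemicals (eight concentrations, half-log steps from 100 uM); transcript induction or repression of GADD45G scored by qRT-PCR versus DMSO vehicle.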

[9] = read-out: Heat shock 70 kDa protein 1 (HSPA1A), gene 3303; experiment: LTEA_HepaRG_HSPA1A: Life Technologies and Expression Analysis (LTEA) Assay for Heat shock 70 kDa protein 1 (HSPA1A) using HepaRG (AID 2283502)
How it was run: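 Cells were plated and cultured for 48 h, then switched to serum-free induction medium. Chemicals were added at eight half-log concentrations up to 100 uM for 48 h. RNA was then isolated and HSPA1A measured by qRT-PCR with bidirectional curve fitting against DMSO.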

[10] = read-out: Hypoxia-inducible factor 1-alpha (Homo sapiens) (UniProt Q16665); experiment: LTEA_HepaRG_HIF1A: Life Technologies and Expression Analysis (LTEA) Assay for Hypoxia-inducible factor 1 (HIF1A) Trancription factor using HepaRG (AID 2283503)
How it was run: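 HIF1A transcript level read by qRT-PCR (ACTB, GAPDH, POLR2A normalization) after 48 h chemical exposure of HepaRG cultures. Eight half-log concentrations, top 100 uM, 0.5% DMSO vehicle, duplicates; bidirectional curve fit against DMSO baseline.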

[11] = read-out: 3-Hydroxy-3-Methylglutaryl-CoA Synthase 2 (HMGCS2), HMGCS2 (gene 3158); experiment: LTEA_HepaRG_HMGCS2: Life Technologies and Expression Analysis (LTEA) Assay for 3-Hydroxy-3-Methylglutaryl-CoA Synthase 2 (HMGCS2) using HepaRG (AID 2283504)
How it was run: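 Expression of HMGCS2 in human HepaRG liver cells is measured by qRT-PCR 48 h after dosing (highest 100 uM, half-log series, 0.5% DMSO). Values come from bidirectional concentration-response fitting with DMSO as baseline.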

HGF (gene 3082) = experiment: LTEA_HepaRG_HGF: Life Technologies and Expression Analysis (LTEA) Assay for Hepatocyte Growth Facto (HGF) using HepaRG (AID 2283505)
How it was run: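 Gain or loss of HGF mRNA in human HepaRG liver cells after 48 h chemical exposure; eight concentrations up to 100 uM with 0.5% DMSO vehicle, quantified by TaqMan qRT-PCR.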

[12] = read-out: Insulin Like Growth Factor 1 (IGF1), IGF1 (gene 3479); experiment: LTEA_HepaRG_IGF1: Life Technologies and Expression Analysis (LTEA) Assay for Insulin Like Growth Factor 1 (IGF1) using HepaRG (AID 2283506)
How it was run: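 Cells are thawed, plated and cultured 48 h, then exposed in duplicate to chemical (highest 100 uM, half-log steps, 0.5% DMSO) for another 48 h. Total RNA is analysed by Fluidigm qRT-PCR for IGF1 expression relative to vehicle.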

[13] = read-out: Intercellular Adhesion Molecule 1 (ICAM1), ICAM1 (gene 3383); experiment: LTEA_HepaRG_ICAM1: Life Technologies and Expression Analysis (LTEA) Assay for Intercellular Adhesion Molecule 1 (ICAM1) using HepaRG (AID 2283507)
How it was run: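 Gain or loss of transcript in HepaRG hepatic cells is quantified by qRT-PCR after 48 h chemical exposure (up to 100 uM, half-log steps), with DMSO as baseline.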

[14] = read-out: Insulin-like growth factor-binding protein 1 (IGFBP1), IGFBP1 (gene 3484); experiment: LTEA_HepaRG_IGFBP1: Life Technologies and Expression Analysis (LTEA) Assay for Insulin-like growth factor-binding protein 1 (IGFBP1) using HepaRG (AID 2283508)
How it was run: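 mRNA induction or loss was quantified by qRT-PCR after 48 h chemical exposure of human HepaRG cells, with 0.5% DMSO as vehicle and baseline. Concentration-response over eight points up to 100 uM.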

[15] = read-out: Pro-epidermal growth factor (Homo sapiens) (UniProt P01133); experiment: LTEA_HepaRG_EGF: Life Technologies and Expression Analysis (LTEA) Assay for Epidermal growth factor (EGF) using HepaRG (AID 2283489)
How it was run: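 EGF expression changes in human HepaRG cells are scored by bidirectional fitting relative to 0.5% DMSO controls. Chemicals are tested at eight half-log concentrations up to 100 uM for 48 h in serum-free induction medium.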

[16] = read-out: Glutamate-cysteine ligase regulatory (GCLM), GCLM (gene 2730); experiment: LTEA_HepaRG_GCLM: Life Technologies and Expression Analysis (LTEA) Assay for Glutamate-cysteine ligase regulatory (GCLM) using HepaRG (AID 2283500)
How it was run: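 Endpoint is GCLM transcript level by qRT-PCR, normalized to three housekeeping genes, after 48 h chemical exposure of human HepaRG cells (0.5% DMSO vehicle, top 100 uM, half-log dilutions). Fitting was bidirectional relative to DMSO.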

[17] = read-out: Glutathione S-transferase M3 (GSTM3), GSTM3 (gene 2947); experiment: LTEA_HepaRG_GSTM3: Life Technologies and Expression Analysis (LTEA) Assay for Glutathione S-transferase M3 (GSTM3) using HepaRG (AID 2283501)
How it was run: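 Changes in GSTM3 expression, an oxidative-stress marker, were scored by bidirectional curve fitting against 0.5% DMSO vehicle. Human HepaRG cultures received chemicals for 48 h in duplicate, highest concentration 100 uM with half-log dilutions.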

Measured: AC50

Chain of Cytochrome P450 3A7 (Homo sapiens) (P24462 whole entry, looked up): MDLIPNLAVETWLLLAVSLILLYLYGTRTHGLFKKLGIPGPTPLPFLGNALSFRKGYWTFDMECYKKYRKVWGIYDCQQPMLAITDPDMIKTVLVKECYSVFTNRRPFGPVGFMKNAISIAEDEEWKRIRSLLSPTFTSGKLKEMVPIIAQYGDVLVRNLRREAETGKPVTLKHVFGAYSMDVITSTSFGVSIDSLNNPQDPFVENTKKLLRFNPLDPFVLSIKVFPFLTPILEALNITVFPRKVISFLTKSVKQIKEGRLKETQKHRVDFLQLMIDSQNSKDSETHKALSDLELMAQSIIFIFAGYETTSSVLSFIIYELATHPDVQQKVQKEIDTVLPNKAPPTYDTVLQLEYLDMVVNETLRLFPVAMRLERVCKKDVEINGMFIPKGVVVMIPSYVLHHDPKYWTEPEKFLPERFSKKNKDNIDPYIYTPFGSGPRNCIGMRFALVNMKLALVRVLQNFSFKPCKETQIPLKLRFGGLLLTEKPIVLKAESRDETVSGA
Chain of Hypoxia-inducible factor 1-alpha (Homo sapiens) (Q16665 whole entry, looked up): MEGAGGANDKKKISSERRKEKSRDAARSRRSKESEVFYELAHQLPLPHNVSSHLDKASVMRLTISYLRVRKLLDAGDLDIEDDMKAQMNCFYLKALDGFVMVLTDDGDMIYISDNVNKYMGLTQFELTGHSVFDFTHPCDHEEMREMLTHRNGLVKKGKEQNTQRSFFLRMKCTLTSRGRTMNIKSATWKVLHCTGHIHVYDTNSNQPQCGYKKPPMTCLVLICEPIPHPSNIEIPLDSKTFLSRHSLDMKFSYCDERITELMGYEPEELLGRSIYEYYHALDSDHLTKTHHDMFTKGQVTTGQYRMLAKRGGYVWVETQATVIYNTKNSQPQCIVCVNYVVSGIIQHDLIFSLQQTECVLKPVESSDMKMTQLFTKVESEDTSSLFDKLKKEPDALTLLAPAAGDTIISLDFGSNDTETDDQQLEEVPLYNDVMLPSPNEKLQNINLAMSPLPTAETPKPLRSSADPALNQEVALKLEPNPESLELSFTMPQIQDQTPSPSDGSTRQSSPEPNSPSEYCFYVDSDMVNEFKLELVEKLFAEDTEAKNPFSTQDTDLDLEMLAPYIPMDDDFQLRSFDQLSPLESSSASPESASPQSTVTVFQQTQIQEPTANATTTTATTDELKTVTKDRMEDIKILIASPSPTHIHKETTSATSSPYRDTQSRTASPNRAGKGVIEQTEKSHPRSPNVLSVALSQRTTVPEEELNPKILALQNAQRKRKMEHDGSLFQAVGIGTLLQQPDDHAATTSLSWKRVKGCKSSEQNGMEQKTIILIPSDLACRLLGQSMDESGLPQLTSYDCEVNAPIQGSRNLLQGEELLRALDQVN

O=c1n(Cl)c(=O)n(Cl)c(=O)n1Cl
not listed: [15] | [16] | [17]
inactive: all other assays above

CCNP(=S)(OC)O/C(C)=C/C(=O)OC(C)C (stereo not given)
active: [3] 4.03 µM | [16] 9.92 µM | [11] 25.8 µM | [12] 50 µM
not listed: [7] | [17]
inactive: all other assays above

CC1(C)CON(Cc2ccccc2Cl)C1=O
active: [3] 1.47 µM | [12] 25.6 µM
not listed: [16]
inactive: all other assays above

Cc1cnc(C2=NC(C)(C(C)C)C(=O)N2)c(C(=O)O)c1 (stereo not given)
not listed: [7] | [16]
inactive: all other assays above

CC(C)(C)C(=O)C(Oc1ccc(Cl)cc1)n1cncn1 (stereo not given)
active: [3] 12.1 µM | [4] 50 µM
not listed: [6] | [7] | [12] | [16] | [17]
inactive: all other assays above

CCCN(CC)CC1COC2(CCC(C(C)(C)C)CC2)O1 (stereo not given)
not listed: [7] | [8] | [17]
inactive: all other assays above

CC1(C)C(C=C(Cl)Cl)C1C(=O)OC(C#N)c1cccc(Oc2ccccc2)c1 (stereo not given)
active: [5] 13.9 µM | [12] 50 µM
not listed: [7] | [16] | [17]
inactive: all other assays above

CCCCOCN(C(=O)CCl)c1c(CC)cccc1CC
active: [12] 50 µM
not listed: [7] | [16] | [17]
inactive: all other assays above
